HCV inh – blocks hepatitis C virus; Potency, µM (highest dose often 41.8 µM), for the others: top-dose activity change, negative = inhibition, most hits filed as inhibitors; Huh7.5.1 HCVcc-Cre infection, luciferase reporter, 44 h; 340,000 tested, 3.4% active; also: potency is read from the fitted curve at half-maximal effect; % is scaled to controls: 0 for no effect and ±100 for the full control effect
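Antiviral activity was scored by luciferase reporter output from cells infected with HCVcc-Cre (~0.5 moi) in presence of compound, 44 h infection period, cells seeded 1,000/well 4 h prior.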
CHX counter – counter-screen for Shiga toxin inhibitors: cycloheximide protein synthesis inhibition | cell reporter, cycloheximide protein synthesis inhibition counterscreen | max response, % | 300,000 tested, 12% active | AID 2314; in the data active = max response mostly above about 13%, no sharp cut-off; inactive = mostly below about 14%; also: read at 38.3 µM for the half of the compounds with a filed dose; 0% is about no effect
AMA1 RON2 block – disrupts binding of P. falciparum AMA1 to RON2; AlphaScreen AMA1-biotinylated RON2 peptide binding; Potency, µM (highest dose often 58.2 µM), inactives show top-dose activity change, negative = inhibition, most hits filed as inhibitors; 360,000 tested, 0.2% active; AID 720542;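 also: potency is read from the fitted curve at half-maximal effect; 0% = vehicle wells and -100% = peptide control; nearly all actives have a fitted effect of over 45% in size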
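AMA1 (3D7) with his tag at 25 nM final met compounds first, then biotinylated RON2 peptide at 25 nM; detection used donor plus acceptor beads, 10 µg/mL apiece, read by AlphaScreen after 30 min at room temperature.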
Pf growth 96h – inhibits malaria parasite growth, 96 h | P. falciparum luciferase reporter growth, 96 h | Potency, µM (top dose mostly 28.7 µM), inactives show at the top dose activity change, negative = inhibition, hits mostly inhibitors | 320,000 tested, 6.9% active; also: potency is read from the fitted curve at half-maximal effect; % is scaled to controls: 0 for no effect and ±100 for the full control effect
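Plates of compound plus infected erythrocytes (2% hematocrit, 0.05% parasitemia final) incubate 96 hours, 37 C, 5% CO2. Detection reagent added; reduced luminescence from the parasites' luciferase reporter flags inhibition.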
Shiga toxin inh – inhibitors of Shiga toxin in Vero cells. Vero cells, Shiga toxin protein synthesis inhibition reporter. inhibition, % at 38.7 µM. 290,000 tested, 9.2% active. AID 2315; in the data active = inhibition mostly above about 28%, no sharp cut-off; inactive = mostly below about 43%; also: 0% is about no effect
Pf growth 48h – inhibits P. falciparum growth in the first generation, 48 h | 310,000 tested, 5.9% active | Potency, µM (doses to about 28.7 µM), for inactives: at the top dose activity change, negative = inhibition, hits mostly inhibitors | AID 504832 | P. falciparum luciferase growth in erythrocytes, 48 h; also: potency is read from the fitted curve at half-maximal effect; % is scaled to controls: 0 for no effect and ±100 for the full control effect
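Firefly luciferase activity from engineered P. falciparum reports growth; inhibitors lower the luminescent signal. Cultures contained 2% hematocrit erythrocytes at 0.1% final parasitemia.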
Starred values were filed as active, the others as inactive; u = inconclusive; x = no result shown; [ ] = remark or other dose. A selection: hits, their analogues and other compounds. The true share with any hit is near 21%. Unless noted, calls follow the shape of the dose curve; as a rule, active = well fitted curve in the direction sought with a large enough effect; inconclusive = small, poorly fitted or top-dose-only effect, or another doubt; inactive = no such curve, though single readings can be large; an effect the other way counts as inactive or inconclusive.

SMILES	HCV inh	CHX counter	AMA1 RON2 block	Pf growth 96h	Shiga toxin inh	Pf growth 48h
COc1ccc(NS(=O)(=O)c2ccc3ccccc3c2)c2ncccc12	u	-1	87%	11%	2	2.9µM*
C[C@@H]1CN([C@@H](C)CO)C(=O)c2cc(Br)cnc2O[C@H]1CN(C)C(=O)C1CC1	x	x	2%	x	x	x
CC1=C(C(=O)OCc2ccc(C)cc2)C(c2ccc(O)c([N+](=O)[O-])c2)NC(=O)N1 (centres undefined)	1%	-2	-26%	-4%	2	12µM*
COc1ccccc1C1=NN(C(=O)c2ccccc2)C(c2ccc(Br)cc2)C1 (centres undefined)	-10%	17*	-14%	4%	9	3.7µM*
CC(C)(C)C1=CC(O)(c2ccccc2)C=C(C(C)(C)C)C1=O	u	-2	7%	u	-5	10µM*
O=[N+]([O-])c1ccc(Cl)c([N+](=O)[O-])c1	u	x	u	u	x	10µM*
COc1ccccc1CNCCS(=O)(=O)NCc1ccccc1	-5%	x	-3%	x	x	x
CC(C)COc1ccc(C(=O)CCN2CCCCC2)cc1	u	4	-1%	-23%	-8	11%
COc1cccc(-c2csc(N3CCN(CC(=O)NNC(=O)c4ccc(Br)cc4)CC3)n2)c1	-13%	10	16%	13%	6	u
COc1ccccc1Cn1c(SCC#N)nc2cc(C(=O)N3CCC4(CC3)OCCO4)ccc2c1=O	u	-2	-1%	9.3µM*	-26	u
O=C(NC1CC1)c1[nH]c(C(F)(F)F)nc1-c1ccccc1	x	x	-6%	x	x	x
Cc1cc(C)n2nc(SCCOc3ccccc3)nc2n1	-2%	11*	-26%	3%	75	89%
O=C(O)c1ccc2c(=O)n3c(nc2c1)/C(=C/c1cccc(Cl)c1Cl)CCCC3	38%	-3	16%	12µM*	-7	-25%
O=C1CC(c2ccccc2)Oc2ccccc21 (centres undefined)	28%	x	44%	x	x	x
CN(CC(=O)Nc1c(Cl)cccc1Cl)C(=O)c1ccc2nc[nH]c2c1	0%	x	-18%	49%	x	0%
CCNC(=O)C1(C)CCCN(Cc2cccc(Oc3ccccc3)c2)C1 (centres undefined)	x	x	5%	x	x	x
Cc1ccc(-c2cc(C(=O)N/N=C/c3ccccc3)n[nH]2)o1	-11%	25*	-1%	u	82*	-4%
CC(=O)N1CCc2cc(S(=O)(=O)NCCC(=O)NCCc3ccc(Cl)cc3)ccc21	u	3	-3%	3%	10	u
COc1ccccc1CNC(=O)CCNS(=O)(=O)c1cccc2nonc12	-5%	-12	16%	88%	-7	5%
COc1cc(SC)ccc1C(=O)OCC(=O)NC1CC1	-8%	26*	-14%	34%	48	18%
CCOc1c(Cl)cnn(-c2ccc(C)cc2)c1=O	-2%	9	-2%	0%	-4	14%
CCOC(=O)C1(Cc2cccc(OC)c2)CCCN(C(=O)CSC)C1 (centres undefined)	15%	x	38%	x	x	x
CN(C)C1=NCCN1CCc1ccc(F)cc1	8%	x	0%	61%	x	7%
CC(C)C[C@@H](CN1CCC[C@@H]1CN1C(=S)NC[C@@H]1Cc1ccc(O)cc1)N1C[C@H](Cc2ccc(O)cc2)N(CC2CCCCCC2)C1=S	x	x	5%	x	x	x
Cc1ccc2c(c1)-c1c(cnn1CC(=O)O)CO2	22%	1	-2%	u	-2	9%
SMILES	HCV inh	CHX counter	AMA1 RON2 block	Pf growth 96h	Shiga toxin inh	Pf growth 48h
CCc1nc2c(OCc3ccc(OC(F)F)cc3)cccn2c1N(C)C(=O)c1ccc(OC)cc1	x	x	-15%	x	x	x
C[C@H]1CN([C@@H](C)CO)C(=O)c2cc(Br)cnc2O[C@@H]1CN(C)C(=O)C1CCC1	x	x	0%	x	x	x
CCN(c1ccc(NC(=O)COC(=O)c2ccc(C)s2)cc1)C(C)C	2%	19*	-15%	34%	9	14%
O=C(CCN1C(=O)/C(=C/c2ccccc2Cl)SC1=S)NCCc1ccc(O)cc1	u	3	7%	14%	-9	-19%
O=C(NC(=S)Nc1cccnc1Cl)c1ccc(F)cc1	u	49*	28%	17%	83*	124%
Cn1ccnc1COc1ccc(/C=N/O)cc1	20%	-3	23%	2%	x	10%
COc1ccc(N2CC(C(=O)N(C)CC(=O)Nc3ccc(Cl)c(C(F)(F)F)c3)CC2=O)c(OC)c1 (centres undefined)	u	x	-2%	13µM*	x	u
CCOC(=O)Cc1csc(NC(=O)c2ccc(OC)c(OC)c2)n1	-20%	2	10%	63%	-15	-18%
N#Cc1cc2cc3c(cc2nc1SCC(=O)N1CCOCC1)OCO3	5%	28*	-15%	u	83*	133%
O=C(c1ccccc1F)N1CCN(C(=O)C2CC2)CC1	25%	16	5%	u	-8	12%
CCOc1ccc(CCNC(=O)COC(=O)c2cc([N+](=O)[O-])ccc2N2CCOCC2)cc1OCC	u	-2	-3%	9.3µM*	-11	u
CCN(C1CCS(=O)(=O)C1)S(=O)(=O)c1ccc2ccccc2c1 (centres undefined)	11%	x	2%	18%	x	-1%
O=C1[C@H]2[C@@H](c3ccc(F)cc3)N3C(=O)N(c4ccccc4)C(=O)[C@@]3(Cc3ccc(Cl)cc3)[C@H]2C(=O)N1C1CCCCC1	-8%	-1	7%	u	18	u
Cc1nn2c(=O)cc(CSCC(=O)Nc3ccccc3Cl)nc2s1	17%	-11	-4%	12µM*	-10	9%
Cc1ccc(OCC(=O)NNC(=S)NC(=O)C2CC2)c(C)c1	x	7	x	15µM*	-3	u
COc1ccc(CN(C(=O)Cn2nnc3ccccc32)C(C(=O)NC(C)(C)C)c2ccco2)cc1 (centres undefined)	16%	-4	-5%	4.7µM*	15	-11%
O=C(O)c1cccc(-n2cccc2C=C2C(=O)c3ccccc3C2=O)c1	23%	8	-19%	u	-1	-4%
COc1ccc(C2CC2/C(=N/OC(=O)c2cccs2)c2ccccc2)cc1 (centres undefined)	-13%	29*	-6%	x	45	-28%
c1cc(-c2cnn3cc(-c4ccc(OCCN5CCCCC5)cc4)cnc23)ccn1	x	40*	x	x	27*	x
O=C(O)c1ccc(S(=O)(=O)c2ccc([N+](=O)[O-])cc2[N+](=O)[O-])cc1	-23%	-4	0%	6%	-6	u
